Test results published in PubChem BioAssay.
The source made the active and inactive calls. How the calls were made is not given here.

Target: Pantothenate synthetase (Mycobacterium tuberculosis (strain ATCC 25618 / H37Rv)) (UniProt P9WIL5)
Assay: Recombinant Mtb pantothenate synthetase (PanC) inhibitors, coupled enzyme, confirmatory (AID 375);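 further: 0% = full reaction with vehicle and 100% = no enzyme background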
Settings: coupled enzyme assay; at 10 µM, stronger effect = higher value

Pantothenate synthetase (Mycobacterium tuberculosis (strain ATCC 25618 / H37Rv)), sequence (P9WIL5 whole entry, looked up): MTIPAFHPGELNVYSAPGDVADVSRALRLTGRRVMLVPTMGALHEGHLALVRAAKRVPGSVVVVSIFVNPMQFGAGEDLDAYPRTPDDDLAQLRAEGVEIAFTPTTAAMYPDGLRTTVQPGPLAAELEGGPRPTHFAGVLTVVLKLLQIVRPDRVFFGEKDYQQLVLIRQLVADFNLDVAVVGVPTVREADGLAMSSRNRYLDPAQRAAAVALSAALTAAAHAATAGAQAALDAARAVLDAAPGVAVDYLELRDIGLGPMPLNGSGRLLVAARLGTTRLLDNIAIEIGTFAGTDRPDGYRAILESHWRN

Compound	inhibition
Cc1cccc(C2CC(c3ccc(Br)cc3)Nc3nc(N)nn32)c1 (stereo not given)	0% (inactive)
CN(C)c1cccc(NC(=O)CCc2ccccc2)c1	0% (inactive)
Cc1cccc2c(=O)oc(-c3ccc4c(c3)C(=O)N(CC3CCCO3)C4=O)nc12 (stereo not given)	0% (inactive)
Cc1oc2nc(SCCCC(=O)NCCCO)nc(N)c2c1C	2% (inactive)
COC(=O)c1cc(-c2c(C)oc3cc(O)ccc3c2=O)c(C)o1	3% (inactive)
CS(=O)(=O)C1=C(O)C(=O)N(c2ccccc2)C1c1ccccc1 (stereo not given)	5% (inactive)
Nc1nc(Cl)nc2c1ncn2[C@H]1C[C@H](O)[C@@H](CO)O1	0% (inactive)
CCOC(=O)N1CCN(c2cc(=O)n(-c3cccc(Br)c3)c(=O)[nH]2)CC1	0% (inactive)
CCn1c(SCC(=O)N2CCCc3ccccc32)nnc1-c1cccs1	0% (inactive)
COc1ccc(CNC(=O)C(c2ccco2)N(Cc2cccs2)C(=O)Cc2cccs2)cc1 (stereo not given)	0% (inactive)
Cc1cccc2cc(C#N)c(SCCN3CCCCC3)nc12	0% (inactive)
Cc1cc(C)n(-c2ccc3cccc(NS(C)(=O)=O)c3n2)n1	0% (inactive)
O=C(CNc1ccc(Oc2ccccc2)cc1)N1CCOCC1	0% (inactive)
COc1cccc(CNC(=O)C2CCN(S(=O)(=O)c3ccc(F)cc3)CC2)c1	8% (inactive)
COc1cccc(OCCSc2nnc3sc4ccccc4n23)c1	0% (inactive)
Cc1cc(C)c2c(n1)nn1c(NCCCN3CCOCC3)cc(C)nc21	9% (inactive)
COc1ccc(-c2nc(CSCC(=O)NCc3ccc4c(c3)OCO4)c(C)o2)cc1OC	0% (inactive)
O=c1cc(C(F)F)oc2c1ccc1ccccc12	0% (inactive)
COc1ccc(C(=O)c2ccccc2)c(O)c1	1% (inactive)
O=C(NCN1CCCCC1)c1cccnc1	0% (inactive)

Compound	inhibition
Cc1nn(-c2ccc(F)cc2)c2c1cc(C#N)c1nc3ccccc3n12	6% (inactive)
CN1CCN(CCCN2c3ccccc3Sc3ccc(C(F)(F)F)cc32)CC1	1% (inactive)
COc1cccc(C(=O)CN2CCC(NC(=O)NC3CCCCC3)CC2)c1	6% (inactive)
CN(C)S(=O)(=O)c1ccc(C(=O)NCc2cccs2)cc1	4% (inactive)
CCn1c(SCC(=O)Nc2cc(C)ccc2C)nc2c(c1=O)SC(C)C2 (stereo not given)	0% (inactive)
COc1cc(C(=O)N2CCN(c3cc(Cl)ccc3Cl)CC2)cc(OC)c1OC	1% (inactive)
CCOc1ccc(CCNc2nc3c(c(=O)n(C)c(=O)n3C)n2CC)cc1OCC	0% (inactive)
Cc1cc(NC(=O)c2cnn3c(C(F)F)cc(C4CC4)nc23)no1	0% (inactive)
COc1ccc(/C=C(/C#N)c2cccnc2)cc1OC	8% (inactive)
CCOC(=O)c1cccc(NC(=O)C2CCN(S(=O)(=O)c3cccs3)CC2)c1	0% (inactive)
CC(=O)N1CCc2cc(S(=O)(=O)NCCC3=CCCCC3)ccc21	2% (inactive)
O=C(CCSc1ccccc1)N1CCOCC1	0% (inactive)
CC1(C)C(c2ccccc2)=NC(c2ccccc2)N1O (stereo not given)	3% (inactive)
CC(C)CNc1oc(-c2ccc(F)cc2)nc1C#N	2% (inactive)
O=C(NCC(F)(F)F)Nc1cccnc1	7% (inactive)
Cc1ccc(C)c(N2CCN(CCCNC(=O)Cn3cc4c(n3)CCCCC4)CC2)c1	2% (inactive)
O=C(NC1CCCCC1)N(Cc1ccc(F)cc1)Cc1nc2ccccc2c(=O)[nH]1	9% (inactive)
Cc1ccc(SCCC(=O)N(C)C)cc1	0% (inactive)
COCCn1c(=NC(=O)CSC(C)=O)sc2cc(F)ccc21	12% (inactive)
CCOP(=O)(c1ccc(N(C)C)cc1)C(O)c1c(Cl)cccc1Cl (stereo not given)	0% (inactive)
